# Reference: PubChem BioAssay (NCATS)
# Records with an inconclusive call do not appear. Calls of active or inactive are those of the source. Unless noted, the call rests on the fitted dose curve; in most records, active means well fitted inhibition curve with a large enough effect; inconclusive means small, poorly fitted or top-dose-only effect; inactive means no such curve, though single readings can be large or run the other way.
# Target: 3',5'-cyclic-AMP phosphodiesterase 4B (Homo sapiens) (UniProt Q07343)
# Assay: qHTS Assay for Inhibitors of PDE-IV (AID 607; active means well fitted activation curve with a large enough effect in the main read-out, with a control signal flat, not every such curve was filed as active; further: % of control where 0% means no effect)
# Conditions: HEK293 ACTOne CNG channel cells, membrane potential fluorescence; series mostly up to 22.9 µM; activation (PDE inhibition): at the top concentration
# Summary of the method: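 The readout is membrane depolarisation from a cAMP-sensing CNG channel, detected with a potential dye at ex 535/em 590. Cells were HEK293-derived (endogenous PDE-IV) at 1000 cells/well, titrated up to 22.9 uM final.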
# 3',5'-cyclic-AMP phosphodiesterase 4B (Homo sapiens), sequence (Q07343 whole entry, looked up): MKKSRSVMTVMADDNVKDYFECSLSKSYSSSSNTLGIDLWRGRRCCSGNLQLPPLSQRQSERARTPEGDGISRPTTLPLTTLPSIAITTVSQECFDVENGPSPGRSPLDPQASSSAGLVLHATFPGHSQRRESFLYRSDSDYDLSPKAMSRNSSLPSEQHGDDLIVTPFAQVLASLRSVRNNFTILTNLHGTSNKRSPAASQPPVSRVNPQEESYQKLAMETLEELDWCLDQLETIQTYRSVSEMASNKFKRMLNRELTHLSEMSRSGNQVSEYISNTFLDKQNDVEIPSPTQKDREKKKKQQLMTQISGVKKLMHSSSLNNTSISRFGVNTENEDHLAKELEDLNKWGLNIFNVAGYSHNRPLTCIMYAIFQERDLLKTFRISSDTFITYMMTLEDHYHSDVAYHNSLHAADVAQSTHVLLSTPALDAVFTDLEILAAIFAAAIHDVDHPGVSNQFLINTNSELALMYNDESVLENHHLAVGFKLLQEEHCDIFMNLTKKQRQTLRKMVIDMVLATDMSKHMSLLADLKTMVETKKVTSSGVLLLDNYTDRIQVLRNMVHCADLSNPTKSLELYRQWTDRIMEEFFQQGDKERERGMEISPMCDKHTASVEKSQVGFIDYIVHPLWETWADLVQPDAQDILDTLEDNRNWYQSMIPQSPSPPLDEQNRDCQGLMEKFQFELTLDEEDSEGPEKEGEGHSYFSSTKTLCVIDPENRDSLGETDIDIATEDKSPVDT
row,Compound,activation (PDE inhibition)
1,COc1ccccc1CNc1ccnc(-c2ccccc2OC)n1,26.4% (inactive)
2,N#CCCn1c(=O)c(-c2ccc(F)cc2)nc2cnc(N3CCNCC3)nc21,-5.09% (inactive)
3,COc1cccc(-c2nccc(NCc3ccccc3OC)n2)c1,15.1% (inactive)
4,Cc1noc(C)c1-c1nc(NC2CC2)c2ccccc2n1,6.94% (inactive)
5,COc1ccccc1-c1cc(NCc2cnc(C)cn2)ncn1,0.569% (inactive)
6,COc1cccc(Nc2ncc3nc(-c4ccc(Cl)cc4)c(=O)n(C[C@H]4CCCO4)c3n2)c1,5.64% (inactive)
7,CN(Cc1ccco1)c1cc(-c2cccc(C#N)c2)ncn1,5.81% (inactive)

# Target: Cytochrome P450 2C9 (Homo sapiens) (UniProt P11712)
# Assay: qHTS Assay for Inhibitors and Substrates of Cytochrome P450 2C9 (AID 883); further: nearly all actives have a fitted effect of over 60% in size; further: potency means the concentration at half of the fitted maximal effect; on activity change, negative = inhibition: on the % scale 0 is the no-effect control and ±100 the full control effect
# Conditions: recombinant CYP2C9, luciferin-H luminescence, 60 min; series mostly up to 57.1 µM; activity change, negative = inhibition: at the top concentration
# Summary of the method: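 Human CYP2C9 (10nM) hydroxylated Luciferin-H (100uM, at its KM) to luciferin in 25mM KPO4. Compound was preincubated 10 min at 37C, then NADPH regeneration started a 60 min reaction at 37C. Luminescence was read after detection reagent, normalized to 57uM sulphaphenazole.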
# Cytochrome P450 2C9 (Homo sapiens), sequence (P11712 whole entry, looked up): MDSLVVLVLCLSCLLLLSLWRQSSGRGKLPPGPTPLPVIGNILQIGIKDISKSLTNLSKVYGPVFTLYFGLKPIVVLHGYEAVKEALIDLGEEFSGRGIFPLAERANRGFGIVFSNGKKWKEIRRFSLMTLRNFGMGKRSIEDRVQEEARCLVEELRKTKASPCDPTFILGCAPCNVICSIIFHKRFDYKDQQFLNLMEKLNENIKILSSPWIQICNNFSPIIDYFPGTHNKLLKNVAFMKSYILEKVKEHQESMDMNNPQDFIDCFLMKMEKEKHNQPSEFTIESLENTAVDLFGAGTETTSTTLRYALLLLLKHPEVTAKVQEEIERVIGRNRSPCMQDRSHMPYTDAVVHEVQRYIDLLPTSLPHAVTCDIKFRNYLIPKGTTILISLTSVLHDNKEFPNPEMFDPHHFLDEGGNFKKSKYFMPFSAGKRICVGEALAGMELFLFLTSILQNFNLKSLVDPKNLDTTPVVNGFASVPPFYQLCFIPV
Compound,"activity change, negative = inhibition",Potency
CS(=O)(=O)Nc1cccc(-c2cc(Nc3ccccc3)ncn2)c1,56.3% [at 2.29 µM] (inactive),
COc1cccc(Cn2c(=O)c(-c3cccs3)nc3cnc(OC)nc32)c1,,3160 nM (active)
O=c1c(-c2ccc(Cl)cc2)nc2cnc(N3CCOCC3)nc2n1Cc1ccc(F)cc1,-6.13% (inactive),
COc1ccccc1CNc1cc(-c2ccccc2C(F)(F)F)ncn1,8.84% [at 2.29 µM] (inactive),
Cc1ccccc1-c1ccc2ncnc(NCc3cccnc3)c2c1,,794 nM (active)
CN(Cc1ccco1)c1cc(-c2cccc(C#N)c2)ncn1,12.3% [at 2.29 µM] (inactive),

# Target: Cytochrome P450 3A4 (Homo sapiens) (UniProt P08684)
# Assay: qHTS Assay for Inhibitors and Substrates of Cytochrome P450 3A4 (AID 884); further: nearly all actives have a fitted effect of over 50% in size; further: potency means the concentration at half of the fitted maximal effect; on activity change, negative = inhibition: on the % scale 0 is the no-effect control and ±100 the full control effect
# Conditions: recombinant CYP3A4, Luciferin-PPXE luminescence; series mostly up to 57.1 µM; activity change, negative = inhibition: at the top concentration
# Summary of the method: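 Luminescent readout of luciferin produced by CYP3A4 (20 nM) dealkylation of Luciferin-PPXE, 25 uM (its KM). NADPH-driven reaction ran 60 min at RT after 10 min compound preincubation; data scaled to 57 uM ketoconazole as 100% inhibition.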
# Cytochrome P450 3A4 (Homo sapiens), sequence (P08684 whole entry, looked up): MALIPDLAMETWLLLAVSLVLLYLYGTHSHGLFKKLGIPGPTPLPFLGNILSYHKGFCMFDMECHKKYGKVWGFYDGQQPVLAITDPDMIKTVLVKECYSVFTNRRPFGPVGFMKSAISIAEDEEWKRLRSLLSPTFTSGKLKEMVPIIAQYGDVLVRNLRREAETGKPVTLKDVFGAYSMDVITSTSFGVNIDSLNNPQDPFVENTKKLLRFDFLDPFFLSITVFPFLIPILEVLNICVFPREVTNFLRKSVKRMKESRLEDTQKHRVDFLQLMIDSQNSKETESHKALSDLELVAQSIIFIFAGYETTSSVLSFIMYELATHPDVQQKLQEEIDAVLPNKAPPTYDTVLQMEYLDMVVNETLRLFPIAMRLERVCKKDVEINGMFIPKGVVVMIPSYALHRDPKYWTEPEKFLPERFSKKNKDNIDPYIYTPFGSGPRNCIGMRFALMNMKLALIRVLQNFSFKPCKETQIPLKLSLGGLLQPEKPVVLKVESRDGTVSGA
Compound,Potency,"activity change, negative = inhibition"
COc1ccc2[nH]cc(CCNc3ccnc(-c4c(C)noc4C)n3)c2c1,2510 nM (active),
COc1cccc(Cn2c(=O)c(-c3cccs3)nc3cnc(OC)nc32)c1,3980 nM (active),
O=c1c(-c2ccc(Cl)cc2)nc2cnc(N3CCOCC3)nc2n1Cc1ccc(F)cc1,,42.9% (inactive)
COc1ccccc1CNc1cc(-c2ccccc2C(F)(F)F)ncn1,,49.5% (inactive)
Cc1ccccc1-c1ccc2ncnc(NCc3cccnc3)c2c1,1580 nM (active),
Cc1cnc(CNc2ncncc2-c2ccc(N(C)C)cc2)cn1,2000 nM (active),
Cc1cnc(CNc2cc(-c3ccccc3Cl)ncn2)cn1,,60% (inactive)
CCNc1ncc2nc(CCc3ccccc3)c(=O)n(Cc3ccc(F)cc3)c2n1,2510 nM (active),
CS(=O)(=O)Nc1cccc(-c2ccc3ncnc(N4CCOCC4)c3c2)c1,7940 nM (active),
COc1ccccc1CNc1ccnc(-c2c(C)noc2C)n1,5010 nM (active),
COc1ccccc1CNc1ncnc2ccc(-c3ccc4c(c3)OCO4)cc12,1260 nM (active),
COc1cccc(-c2nccc(NCc3ccccc3OC)n2)c1,2510 nM (active),
